Measurements reported in PubChem BioAssay AID1851 (National Center for Advancing Translational Sciences (NCATS), 2009).
Among all 16,000 compounds or so, about 4,000 (25%) were called active. Not shown: some 26% with an inconclusive outcome. Not all results are given here. Unmarked numbers belong to inactive results. Calls follow the shape of the dose curve; as a rule, active = well fitted curve in the direction sought with a large enough effect; inconclusive = small, poorly fitted or top-dose-only effect, or effect the other way; inactive = no such curve, though single readings can be large or run the other way. Square brackets hold non-standard residues; d marks the D form. Peptide text beside a SMILES is read from it. * marks the point of attachment. ξ: configuration not given here. Cbz = O=C(OCc1ccccc1)*; ξA = CC(N)C(=O)O

Target: Cytochrome P450 2C9 (Homo sapiens) (UniProt P11712)
Sequence (P11712 whole entry, looked up): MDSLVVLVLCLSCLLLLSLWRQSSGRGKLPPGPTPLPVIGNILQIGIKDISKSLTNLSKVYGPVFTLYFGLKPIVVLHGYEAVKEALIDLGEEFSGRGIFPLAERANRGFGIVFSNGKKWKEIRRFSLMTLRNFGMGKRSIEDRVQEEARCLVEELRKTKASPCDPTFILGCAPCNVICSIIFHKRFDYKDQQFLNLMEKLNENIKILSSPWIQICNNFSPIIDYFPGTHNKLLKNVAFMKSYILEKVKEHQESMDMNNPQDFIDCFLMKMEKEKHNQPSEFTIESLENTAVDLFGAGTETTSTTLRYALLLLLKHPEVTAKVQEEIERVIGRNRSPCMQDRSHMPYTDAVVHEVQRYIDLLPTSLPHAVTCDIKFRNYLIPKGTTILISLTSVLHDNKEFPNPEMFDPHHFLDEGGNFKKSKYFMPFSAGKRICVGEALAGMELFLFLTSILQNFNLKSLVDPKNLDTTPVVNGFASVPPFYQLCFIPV
Experiment: Cytochrome panel assay with activity outcomes
Details: recombinant CYP, pro-luciferin dealkylation, luminescence, p450-cyp2c9; series mostly up to 57.1 µM; activity, negative = inhibition: at the top concentration
% is scaled to controls: 0 for no effect and ±100 for the full control effect.

Row | Structure (SMILES) | activity, negative = inhibition | AC50
1 | COc1ccccc1-n1c(SCC(=O)Nc2ccccc2F)nc2[nH]ncc2c1=O | – | 15.8 µM (active)
2 | COC(Cc1nnc(SC)n1-c1ccc(Cl)cc1)OC | -23.3% | –
3 | COc1ccc(OC)c2[nH]c(=O)c(CCNS(=O)(=O)c3ccc(C)cc3)cc12 | – | 3.55 µM (active)
4 | Nc1ccc(N=Nc2c(S(=O)(=O)O)cc3ccccc3c2S(=O)(=O)O)cc1 | 8.14% [at 11.4 µM] | –
5 | O=C(c1cccc(F)c1)N1CCC2(CC1)CN(Cc1ccccc1)C2 | -9.48% | –
6 | CC1=C(C(=O)OCc2ccccc2)C(c2ccc3ccccc3c2)NC(=O)N1CCCCCC(=O)O (stereo not given) | – | 7.94 µM (active)
7 | COC(=O)Cc1cc(=O)n2[nH]c(C)c(-c3ccccc3)c2n1 | 3.63% | –
8 | O=C1C[C@@H](O)[C@@H](O)[C@H]2[C@@H]3C(=O)N(Cc4ccccc4)C(=O)[C@@H]3CC[C@H]12 | -2.13% [at 11.4 µM] | –
9 | Cc1cc2nc([C@H](C)C(=O)c3ccc(Cl)cc3)c(=O)[nH]c2cc1C | -26.4% [at 11.4 µM] | –
10 | CCCCCCCCCCCCCC(=O)O[C@H](CC(=O)O)C[N+](C)(C)C | 22.3% | –
11 | C/C(=N\O)c1ccc2[nH]ccc2c1 | -8.4% | –
12 | C/C(=N\O)c1cccc[n+]1Cc1ccccc1 | -0.751% [at 11.4 µM] | –
13 | COC(=O)CNC(=O)C(C)NC(=O)CNC(=O)OCc1ccccc1 (stereo not drawn) (Cbz-Gly-[ξA]-Gly-OMe) | -11.6% | –
14 | C#CCCCO/N=C1/[C@H]2O[C@@H]2[C@@H](O)[C@H]2[C@H]1CCn1c(=O)n(C)c(=O)n12 | 4.28% [at 11.4 µM] | –
15 | Cc1cnc(CNc2nc(-c3ccoc3)nc3ccccc23)cn1 | -6.46% [at 2.29 µM] | –
16 | O=c1c(-c2ccccc2)nc2cnc(N3CCNCC3)nc2n1Cc1ccc(F)cc1 | – | 10 µM (active)
17 | CCCCCCCCCn1cc(C(C)=O)c(=O)[nH]c1=O | 3.97% | –
18 | CC(=O)N1CCC[C@@]2(CCN(Cc3ccccc3)C2)C1 | 16.9% | –
19 | O=C(CSc1nc2ccccc2s1)N1c2ccccc2Sc2ccccc21 | – | 1.12 µM (active)
20 | Cc1ccc(S(=O)(=O)N2CCOCC2)cc1NC(=O)COC(=O)CCC(=O)c1cccs1 | – | 14.1 µM (active)
21 | CCOC(=O)N1CCC(NC(=O)CCC(=O)N2CCOc3ccccc32)CC1 | – | inactive
22 | CC=C(/C(=C/C)c1ccc(O)cc1)c1ccc(O)cc1 | – | 0.794 µM (active)
23 | COc1cc2nc(N3CCN(C(=O)[C@@H]4CCCO4)CC3)nc(N)c2cc1OC | 8.56% [at 25.6 µM] | –
24 | O=C(NCCCN1CCCCCC1)C1CC(=O)N(CCc2ccccc2)C1 (stereo not given) | -5.16% | –

Row | Structure (SMILES) | activity, negative = inhibition | AC50
25 | CC(=C/c1ccccc1)/C=N/n1cnnc1 | – | 3.98 µM (active)
26 | NC(=O)[C@@H]1CCCN1Cc1ccc2c(c1)OCO2 | -2.9% [at 11.4 µM] | –
27 | N[C@H](C(=O)O)[C@H](O)C(=O)O | 1.98% | –
28 | CC(C)CSC[C@@H]1O[C@H](n2cnc3c(N)nccc32)[C@H](O)[C@@H]1O | 3.85% [at 11.4 µM] | –
29 | Cc1cccc(CNc2ncnc3ccc(-c4cccnc4)cc23)c1 | -11.3% [at 2.29 µM] | –
30 | Cc1cc(N2CCN(C)CC2)nc2ccc(NC(=O)CCC(=O)NCc3ccco3)cc12 | 14.6% | –
31 | CN(C)CCn1c(C(=O)O)cc2ccccc21 | -16.7% | –
32 | Oc1c(CN2CCN(c3ccccc3)CC2)cc(Br)c2cccnc12 | 7.75% [at 11.4 µM] | –
33 | CCCC[C@@H]1C[C@H]1C(NC(=O)c1cccs1)c1ccccc1C(F)(F)F (stereo not given in full) | – | 1 µM (active)
34 | Cc1noc(C)c1-c1cc(NC2CC2)ncn1 | -1.99% [at 2.29 µM] | –
35 | O=C(NCCCN1CCc2ccccc2C1)C1CCN(S(=O)(=O)N2CCCC2)CC1 | -27% | –
36 | O=C(c1ccncc1)N1CCC2(CCCN(Cc3ccncc3)C2)CC1 | – | 5.01 µM (active)
37 | COCC(=O)N1CCC2(CCCN(c3cccc(-c4ccccc4)c3)C2)CC1 | – | 25.1 µM (active)
38 | C[C@@]1(C(NC(=O)Cc2ccccc2)c2ccc(-c3ccccc3)cc2)C[C@H]1C1CCCCC1 (stereo not given in full) | -6.75% | –
39 | COc1cc(OC)c(OC)cc1C=NCC1(c2ccccc2)CCCC1 | 32.7% | –
40 | Cc1nc2nc(C)c(CCC(=O)NCCCN3CCN(c4cccc(Cl)c4)CC3)c(C)n2n1 | -19.6% | –
41 | Cc1noc(C)c1C(=O)N1CCC2(CCN(Cc3cc(C(F)(F)F)cc(C(F)(F)F)c3)CC2)CC1 | -4.95% | –
42 | CCn1c(CC(=O)Nc2ccc(C)cc2)nnc1SCC(=O)NCCc1ccccc1 | – | 15.8 µM (active)
43 | COc1cc2c(cc1OC)-c1cc3ccc(OC)c(OC)c3c[n+]1CC2 | -16.3% [at 25.6 µM] | –
44 | CC(C)CC1CC(=O)OC1(C)C(=O)CSc1nc2ccccc2s1 (stereo not given) | – | 28.2 µM (active)
45 | CS(=O)(=O)Nc1cccc(-c2ccc3ncnc(NC4CC4)c3c2)c1 | -17.7% [at 2.29 µM] | –
46 | CN1CCC2(CC1)CCN(C(=O)c1ccncc1)CC2 | 8.25% | –
47 | COc1cccc(-c2cc(N(C)Cc3ccco3)ncn2)c1 | -6.29% [at 2.29 µM] | –
48 | Fc1ccc(NC(=S)NCCc2ccccc2)c(F)c1F | – | 5.01 µM (active)

Row | Structure (SMILES) | activity, negative = inhibition | AC50
49 | O=C1N=C(N2CCOCC2)S/C1=C\C=C/c1ccccc1 | -8.55% | –
50 | O=C(NCCCN1CCN(C2CCCCC2)CC1)Nc1ccccc1C(F)(F)F | 28.7% | –
51 | COc1cccc(-c2nccc(NCc3cnc(C)cn3)n2)c1 | -10.6% [at 2.29 µM] | –
52 | CCOc1cccc(C2C(C(=O)c3ccc(C)o3)=C(O)C(=O)N2Cc2ccncc2)c1 (stereo not given) | – | 12.6 µM (active)
53 | Cc1ccnc(N)c1 | 28.1% | –
54 | Cc1c(C(=O)Nc2nccs2)sc2nc(-c3cccs3)cc(C(F)(F)F)c12 | – | 3.16 µM (active)
55 | Cc1ccc(C)c(Cn2c(C(=O)OC(C)C)cc3c2ccn3C)c1 | – | 8.91 µM (active)
56 | Cc1nnc(S(=O)(=O)c2ccc(N=Nc3c(N)nc(N)nc3N)cc2)s1 | -2.75% [at 11.4 µM] | –
57 | CC1(CCC#N)N=C(SCCC#N)N(c2ccccc2)C1=O (stereo not given) | -16.7% | –
58 | CC(C)OC(=O)CN1CCN(C2c3ccccc3-c3ccccc32)CC1 | – | 14.1 µM (active)
59 | Cc1c(/C=N/NC(=O)c2ccc3c(c2)OCO3)cnn1C | -16.9% | –
60 | C[C@]12CC[C@H]3c4ccc(O)cc4CC[C@@H]3[C@H]1C/C(=N/O)[C@H]2O | 21.3% [at 11.4 µM] | –
61 | O=c1c(-c2ccccc2)nc2cncnc2n1C1CC1 | -16.8% | –
62 | Cn1cc(-c2nc3cnc(N4CCNCC4)nc3n(C)c2=O)c2ccccc21 | – | 7.94 µM (active)
63 | COC(=O)[C@@]1(Cc2ccccc2)[C@H]2c3cc(C(=O)N4CCCC4)n(CC4CC4)c3C[C@H]2CN1C(=O)c1ccccc1 | – | 1 µM (active)
64 | Cc1ccc(S(=O)(=O)O[C@@H]2[C@H]([C@@H]3COC(C)(C)O3)O[C@H]3OC(C)(C)O[C@@H]32)cc1 | 4.54% [at 11.4 µM] | –
65 | N[C@H](CCC(=O)N[C@H](CSN=O)C(=O)NCC(=O)O)C(=O)O | – | 5.01 µM (active)
66 | CCOC(=O)C1=C(c2ccccc2)N=c2s/c(=C\c3cccc(O)c3)c(=O)n2C1c1cccs1 (stereo not given) | -16.1% | –
67 | O=c1c(-c2ccccc2)nc2cnc(N3CCOCC3)nc2n1CCc1ccccc1 | – | 7.94 µM (active)
68 | CC(C)(C)NC(=O)CN(Cc1cccs1)C(=O)CCC(=O)Nc1nccs1 | -15.4% | –
69 | CC(C)(O)C#Cc1ccc(C(=O)NCc2cccs2)s1 | – | 25.1 µM (active)
70 | COc1cc(OC)c(C2C(C(=O)O)c3ccccc3C(=O)N2C)cc1OC (stereo not given) | -22.7% | –
71 | CCOC(=O)c1c(C)nc2c(c1-c1ccccc1)C(=O)CCC2 | – | 17.8 µM (active)
72 | CCc1c2c(nc3cccc(SC)c13)COC2 | -23% | –

Row | Structure (SMILES) | activity, negative = inhibition | AC50
73 | Oc1ccc2ccccc2c1C=NCc1c(O)ccc2ccccc12 | -2.74% [at 11.4 µM] | –
74 | COc1ccc(Cn2nnnc2C(c2ccccc2Cl)N2CCC(C(N)=O)CC2)cc1 (stereo not given) | – | 15.8 µM (active)
75 | CC(=O)[C@@H]1CC[C@@H]2[C@@H]3C[C@H](C)C4=CC(=O)CC[C@@]4(C)[C@H]3[C@H](O)C[C@]21C | – | 0.398 µM (active)
76 | COc1ccc(CNC(=O)/C=C/c2ccc(OCCCF)cc2)cc1 | -25.4% | –
77 | COc1ccc([C@@H](Nc2ccccn2)c2cc(C(C)(C)C)cc(C(C)(C)C)c2O)cc1 | – | 2.51 µM (active)
78 | O=C(N/N=C1/C[C@@H](O)[C@@H](O)[C@@H]2[C@H]3C(=O)N(c4ccc(F)cc4F)C(=O)[C@@H]3CC[C@H]12)OCc1ccccc1 | -11.6% [at 11.4 µM] | –
79 | COCCn1c(=O)c(-c2cccs2)nc2cnc(Oc3ccc(OC)cc3)nc21 | – | 5.01 µM (active)
80 | O[C@@H](c1cc(C(F)(F)F)nc2c(Cl)cc(Cl)cc12)[C@@H]1CCCCN1 | 0.514% [at 11.4 µM] | –
81 | Nc1nc(N)c2[nH]cnc2n1 (tested in a mixture with another compound) | -4.44% [at 11.4 µM] | –
82 | Cn1c(=O)[nH]c(=O)c2c1nc(CN1CCOCC1)n2CCCO | 23.1% | –
83 | CCOC(=O)c1ccc(NC(=O)C2(c3ccc(OC)cc3)CCOCC2)cc1 | – | 5.62 µM (active)
84 | Cc1sc(NC(=O)C2CCCCC2C(=O)O)c(C(N)=O)c1C (stereo not given) | -26.8% | –
85 | O=C1C=C(N2CCN(c3ccccn3)CC2)C(=O)c2c(O)ccc(O)c21 | -10.2% [at 11.4 µM] | –
86 | Nc1cc(-c2nn[nH]n2)ccc1F | – | 12.6 µM (active)
87 | N#CC1=C(N)OC2=C(C(=O)CCC2)C12CCC1(CC2)OCCO1 | -53.9% | –
88 | CCCCN(CC)C(=O)Cc1ccccc1OC | -33.3% | –
89 | O=C(O)/C(=C/c1c(C(=O)O)[nH]c2cc(Cl)cc(Cl)c12)c1ccccc1 | -24.4% | –
90 | COc1ccccc1CCn1c(=O)c(-c2cn(C)c3ccccc23)nc2cncnc21 | – | 0.316 µM (active)
91 | CCCCCCCCCCCCCCC/C=C\[C@H](O)[C@@H](NC(=O)CCCCCCCCCCCCC)OC (tested in a mixture with another compound) | -1.65% | –
92 | O=C1CC(N2CCN(C(c3ccccc3)c3ccccc3)CC2)C(=O)N1Cc1ccc(N2CCCC2=O)cc1 (stereo not given) | – | 7.08 µM (active)
93 | c1ccc2cc(NCNc3ccc4ccccc4c3)ccc2c1 | – | 3.98 µM (active)
94 | Cc1cc(CNC(=O)[C@H]2C[C@@H]2[C@H](NP(=O)(c2ccccc2)c2ccccc2)c2ccccc2)nn1C | -22.9% | –
95 | Clc1ccc(CSc2ncnc3c2ncn3[C@@H]2CCCCO2)cc1 | -17.8% [at 11.4 µM] | –
